Results as given in ChEMBL document CHEMBL1961873, “Compounds: GSK PKIS; Assays: Nanosyn kinase panel” (2012).

target: Tyrosine-protein kinase CSK (Homo sapiens) (UniProt P41240); conditions: at 0.1 µM
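Also: value given is the averaged percent inhibition of CSK kinase activity, from the GSK PKIS kinase inhibitor set screening panel.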

Chain of Tyrosine-protein kinase CSK (Homo sapiens) (P41240 2-450 limits assumed): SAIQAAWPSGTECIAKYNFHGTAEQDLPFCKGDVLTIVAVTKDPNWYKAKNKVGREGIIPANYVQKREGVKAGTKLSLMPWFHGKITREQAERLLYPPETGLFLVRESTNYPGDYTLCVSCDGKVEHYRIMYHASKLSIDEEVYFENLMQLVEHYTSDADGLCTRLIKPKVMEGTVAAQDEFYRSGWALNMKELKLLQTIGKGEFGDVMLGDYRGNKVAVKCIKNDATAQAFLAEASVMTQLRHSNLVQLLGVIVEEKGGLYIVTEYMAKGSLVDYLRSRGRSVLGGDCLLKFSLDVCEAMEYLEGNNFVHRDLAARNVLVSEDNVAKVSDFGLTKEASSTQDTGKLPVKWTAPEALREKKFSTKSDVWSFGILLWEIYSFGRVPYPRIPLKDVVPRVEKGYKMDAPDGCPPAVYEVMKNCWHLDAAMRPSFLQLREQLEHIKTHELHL

Compound	inhibition
Nc1ccc(C#Cc2cncnc2Nc2ccc(OCc3cccc(F)c3)c(Cl)c2)cc1	-1.23%
O=S(=O)(CCOCc1ccc(-c2ccc3ncnc(Nc4ccc(OCc5cccc(F)c5)c(Cl)c4)c3c2)o1)c1ccccc1	1.76%
Nc1nccc(C#Cc2cncnc2Nc2ccc(OCc3cccc(F)c3)c(Cl)c2)n1	10.2%
ON=C1CCc2cc(-c3nc(C4CCNCC4)[nH]c3-c3ccncc3)ccc21	-4.87%
Cc1cc(O)cc(C)c1/C=C/c1cncc(C(=O)N(C)C)c1	4.08%
CCn1c(-c2nonc2N)nc2c(C#CC(C)(C)O)nc(OCCNC)cc21	1.36%
Cc1cc(-c2ccccn2)cc(C)c1/C=C/c1cncc(-c2nn[nH]n2)c1	1.73%
NS(=O)(=O)c1ccc(-c2cc3ccncc3cc2OCc2ccccc2)cc1	4.58%
CS(=O)(=O)Nc1cccc(-c2ccc3c(NC(=O)C4CC4)n[nH]c3c2)c1	-2.14%
O=C(Nc1ccc(Oc2ccc3[nH]c(NC(=O)c4ccco4)nc3c2)cc1)Nc1cc(C(F)(F)F)ccc1F	2.94%
COc1ccc2ncnc(Nc3ccc(OCc4ccccc4)cc3)c2c1	2.5%
COC(=O)c1cncc(/C=C/c2c(C)cc(O)cc2C)c1	4.04%
COc1cc2ncnc(Nc3ccc4c(cnn4Cc4ccccc4)c3)c2cc1OC	11.1%
Cc1ccc2c(c1)/C(=N/Nc1ccc(S(N)(=O)=O)cc1)C(=O)N2	-2.97%
CN(C)CCCn1c(-c2nonc2N)nc2cnccc21	1.79%
CCCN1CCCC(c2ccc(Nc3nc(Nc4cc(F)ccc4C(N)=O)c4cc[nH]c4n3)c(OC)c2)C1 (configuration not stated)	2.66%

Compound	inhibition
Cc1ccc(NC(=O)CC2CC2)cc1-c1ccc(C(=O)NCC2CC2)cc1	4.41%
Cc1ccc(Nc2ccnc(Nc3cccc(C(N)=O)c3)n2)cc1O	10.8%
CN(c1ccc(NC(=O)Nc2ccc(OC(F)(F)F)cc2)cc1)c1ccnc(Nc2cccc(S(N)(=O)=O)c2)n1	3.6%
CS(=O)(=O)CCNCc1nc(-c2ccc3ncnc(Nc4ccc(OCc5cccc(C(F)(F)F)c5)cc4)c3c2)cs1	3.59%
Cc1nc(-c2ccccc2)n2nc(NCCCN3CCOCC3)ncc12	-0.24%
CN(C)C(=O)O[C@H]1CN[C@H](C#Cc2cc3ncnc(Nc4ccc(OCc5cccc(F)c5)c(Cl)c4)c3s2)C1	0.6%
NC(=O)c1sc(-n2cnc3ccccc32)cc1OCc1ccccc1Br	1.13%
COc1cc(/C=N/Nc2ncnc3c2cnn3C(C)C)ccc1O	0.38%
Cc1ccc2c(-c3ccnc(Nc4cccc(C(F)(F)F)c4)n3)c(-c3ccccc3)nn2n1	4.63%
CC(C)c1ccc2c(c1)NC(=O)/C2=N/Nc1ccc(S(N)(=O)=O)cc1	-1.01%
NS(=O)(=O)c1ccc(NC=C2C(=O)Nc3ccc4ncsc4c32)cc1	2.77%
CN(C)c1cc2c(Nc3ccc4c(cnn4Cc4ccccc4)c3)ncnc2cn1	6.06%
Oc1cccc(-c2nc(-c3ccccc3)[nH]c2-c2ccncc2)c1	6.74%
CCn1c(-c2nonc2N)nc2ccc(F)cc21	5.53%
CN1CCN(C(=O)c2ccc(NC(=O)Nc3ccc(N(C)c4ccnc(Nc5ccc(CS(C)(=O)=O)cc5)n4)cc3)cc2)CC1	-1.19%
Nc1nccc(-c2c(-c3ccc(F)cc3)nn3cc(C(F)(F)F)ccc23)n1	-0.9%
